aSyn UTR act = Activators via SNCA 5'UTR binding, MLPCN | alpha-synuclein 5'UTR reporter, activators screen | activity score, % (tested at 7.5 µM), hits read low | 300,000 compounds, 7.1% hits | AID 1814; in the data active = activity score below about -60%
* marks the source's active call; other numbers are inactive results. Only a sample is shown.

SMILES	aSyn UTR act
S=C(Nc1ccccc1)Nc1cccc(Cl)c1Cl	-67.1*
O=C(CSc1ccccn1)Nc1ccc2c(c1)OCCO2	-65.0*
COc1nc(C)nc2c1sc1nc3c(cc12)COC(C)(C)C3	-145.0*
O=C(Nc1ccc2nc(-c3ccccn3)[nH]c2c1)C1CCCCC1	-144.0*
COc1ccc(-c2cc(=O)n(-c3nc4ccccc4[nH]3)[nH]2)cc1	-67.6*
COc1ccc(N2CCCC2)c(NC(=O)c2ccc([N+](=O)[O-])o2)c1	-70.2*
Cc1ccc(C(=O)Nc2ccc3nc(C)sc3c2)s1	-206.4*
CC(C)OC(=O)Cn1nnc2c(cnn2-c2ccccc2)c1=O	-97.6*
Cc1ccc(-n2ncc3c(SCC(N)=O)ncnc32)cc1C	-118.5*
Cc1cccc(NC(=O)c2sc3nc(N)c(C#N)cc3c2N)c1	-155.6*
Cc1cccc(NC(=O)c2ccccn2)c1C	-111.8*
Cc1ccc(SCc2cn3ccccc3n2)cc1	-96.6*
CC(C)N1CCc2c(sc(NC(=O)c3ccc4ccccc4c3)c2C(N)=O)C1	-97.0*
CCCN1CCC(=NNc2ccc(S(=O)(=O)N3CCOCC3)cc2[N+](=O)[O-])CC1	64.1
O=C(CCSc1ccccc1)N1CCOCC1	-88.6*
O=C(O)c1ccc(N/N=C/C=C/c2ccccc2)cc1	-124.8*
Cc1cc(C)c(NC(=O)CCN2CCN(Cc3ccccc3)CC2)c(C)c1	98.3
Fc1ccc(NC(=S)NN=C2CCCCCC2)cc1	-74.9*
COc1nc(-c2ccccc2)ccc1-c1noc(C)n1	-111.7*
Cc1nc2ccccc2c(=O)n1/N=C1\C(=O)N(C)c2ccccc21	-83.2*
Cc1ccc(C(=O)Nc2ccc(N3CCOCC3)cc2)cc1	-95.4*
c1ccc(CSCc2cn3ccccc3n2)cc1	-135.1*
COc1ccc(/C=N/Nc2nc(C(=O)O)cs2)cc1	-78.4*
O=S(=O)(Cc1nc2ccccc2s1)c1ccccc1	-68.7*
Fc1ccc(OCc2nnc(-c3ccccc3Br)o2)c(Cl)c1	-151.4*
SMILES	aSyn UTR act
Cc1cccc(NC(=S)N/C(=N/S(=O)(=O)c2ccccc2)c2ccccc2)c1	-103.4*
S=C(c1ccc(-c2cccc(Cl)c2)o1)N1CCCCC1	-110.8*
N#Cc1ccc(C(=O)NC2CCCCCCC2)cc1	-131.9*
CC(=O)Nc1cc2nn(-c3ccccc3)nc2cc1Cl	-122.8*
Cc1ccc(NC(=O)CN2CCCCCC2)cc1[N+](=O)[O-]	-89.9*
c1ccc(CN2CCN(C3=Nc4cccc5cccc3c45)CC2)cc1	-101.4*
Cc1ccc(Nc2ncnc(-n3cccc3)n2)cc1Cl	-124.7*
O=c1c2ccccc2nnn1CSc1nnc(-c2ccco2)o1	-131.1*
O=C(NCCS(=O)(=O)NCCc1ccccc1)c1ccccc1	-62.1*
Nn1c(COc2ccc(Cl)cc2)nc2ccccc2c1=O	-66.8*
O=[N+]([O-])c1ccccc1N/N=C/c1cccc(O)c1O	-104.2*
CCOC(=O)Nc1ccc2nc(N3CCCCCC3)sc2c1	-313.0*
Cn1c(SCC(=O)c2ccc(F)cc2)nnc1-c1cnccn1	-62.7*
COC(=O)c1ccc(COc2ccc(CNCc3ccc(Cl)cc3)cc2)cc1	-92.1*
CN1C(=O)CSc2ccc(NC(=O)Nc3ccccn3)cc21	-115.6*
CSc1nsc(N/N=C/c2ccccc2)c1C#N	-149.8*
CCN(CC)c1ccc(/C=C(/C#N)c2nc3ccccc3[nH]2)c(OC(C)C)c1	-211.1*
Cc1cccc(NC(=O)C(=O)NCCCc2ccccc2)c1	-76.6*
O=C(Nc1ccccc1)Nc1cc(OCC(F)(F)F)cc(OCC(F)(F)F)c1	74.4
Cc1cc(C)c2sc(NNC(=O)c3ccc(S(=O)(=O)N4CCc5ccccc5C4)cc3)nc2c1	77.4
c1ccc(CSc2nnc(-c3ccncc3)o2)cc1	-104.0*
CCC(C)(C)NC(=S)Nc1ccc(-c2nc3ccc(C)cc3s2)cc1	-78.5*
O=C(CS(=O)(=O)c1ccccc1)c1ccc2c(c1)OCCO2	-131.5*
Cc1ccc2nc(NC(=O)CN3C(=O)NC4(CCCCC4)C3=O)sc2c1	-82.4*
N#C/C(=N\Nc1ccccc1)C(=N)N1CCCCC1	-77.7*
SMILES	aSyn UTR act
COc1cccc(Cn2c(-c3nonc3N)nc3ccccc32)c1	95.8
c1csc(-c2noc(CN3CCc4sccc4C3)n2)c1	-69.3*
O=C(CSc1cccs1)Nc1ccc2ccccc2c1	-125.7*
COC(=O)c1c(-c2ccccc2)csc1NC(=O)c1ccco1	-168.2*
O=c1c2c3c(sc2nc2n1CCCCC2)C(O)CCC3 (centres undefined)	-85.0*
COc1cc(/C=C(\C#N)C(=O)Nc2cccc(C(=O)O)c2)ccc1OCc1ccc(F)cc1	-90.2*
Nc1c(C(=O)Nc2cccc(F)c2)nnn1-c1ccc2c(c1)OCCO2	-101.0*
Cc1ccc(CNC(=O)c2ccc(Cn3cc(-c4ccc(C)cc4)nc3-c3ccncc3)cc2)cc1	-176.6*
O=C(Nc1ccc(F)cc1)c1ccc2c(=O)n3c(nc2c1)CCCCC3	-103.8*
O=C(Nc1ccc2c(c1)OCO2)c1ccc(Cl)nc1	-89.8*
C(/C=C/c1ccccc1)=N/N1CCN(c2ccccc2)CC1	-136.4*
C1=Nc2ccccc2CN1c1ccccc1	-119.6*
Cn1c(C(=O)NCCc2c[nH]c3ccccc23)cc2sccc21	-237.4*
Oc1ccc(/C=N/Nc2ncnc3c2ncn3Cc2ccccc2)cc1O	-67.0*
COc1ccc(CCNC(=O)c2cc(COc3c(C)cccc3C)on2)c(OC)c1	-91.2*
N/C(=N\OC(=O)c1ccccc1Br)c1cccc([N+](=O)[O-])c1	-77.0*
NNc1nc2ccccc2c(=O)n1Cc1ccccc1	-132.7*
CC1CCCN(c2ncnc3c2cnn3-c2ccccc2)C1 (centres undefined)	60.7
CN(C)CCCN(C(=O)c1cc(-c2cccs2)nc2ccccc12)c1nc2ccc(F)cc2s1	98.9
Fc1ccc(COc2ccc(C(=S)N3CCCC3)cc2)cc1	-77.4*
CSc1nsc(SCC(=O)Nc2ccccc2F)n1	-62.6*
COc1ccc(NC(=O)c2c(Cl)nc3ccccn23)cc1	-142.4*
O=C(Nc1nc(-c2nc3ccccc3s2)cs1)c1ccco1	-160.6*
COc1ccc(-c2nc(NC(=O)Cn3c(=O)oc4ccccc43)sc2C)cc1	-69.9*
COCCCNC(=O)c1ccc(Cn2c(=O)c3ccccc3n(Cc3ccccc3C#N)c2=O)cc1	54.6
SMILES	aSyn UTR act
Cc1ccc(C(=O)Nc2ccc3c(c2)OCO3)cc1Cl	-122.5*
O=[N+]([O-])c1cc(CN2CCN(c3ccccc3)CC2)c(O)c2ncccc12	82.0
Cc1cc2cc(C#N)c(SCC(=O)Nc3nonc3C)nc2cc1C	-91.8*
Clc1ccc(Oc2cnc3ccccc3n2)cc1	-79.8*
O=C(Nc1ccccc1C(=O)NCCc1ccccc1)c1cnccn1	-68.4*
Cc1cc(C)c2nc(NC(=O)c3ccc([N+](=O)[O-])o3)sc2c1	-144.1*
CC(C)(C)n1cnc2cc(NS(=O)(=O)c3ccccc3)ccc21	-74.2*
CCC(=O)c1ccc(OCc2ccccc2)c(OC)c1	-85.4*
CC(=O)CN1Cc2ccccc2/C1=N\C(=O)Nc1ccccc1	-72.6*
O=C(CN1C(=O)CCC1=O)Nc1nc(-c2nc3ccccc3s2)cs1	-113.7*
CC(C)=CCc1c(O)cc2c(=O)c3ccc(O)cc3oc2c1O	-140.7*
O=C(N/N=C/c1sc(N2CCOCC2)nc1-c1ccccc1)c1cccc(S(=O)(=O)N2CCOCC2)c1	86.5
